# Compound activity from PubChem BioAssay.
# EPAC2 ag: qHTS for Agonist of cAMP-regulated guanine nucleotide exchange factor 4 (EPAC2): primary screen | Potency, µM (series often up to 154 µM), for inactives: at the top dose activation, hits mostly activators | Rap guanine nucleotide exchange factor 4 (Homo sapiens), Q8WZA2 | actives 0.079% (n = 360,000) | EPAC2 activation, biochemical qHTS; response scale: 100% = 6.5 mM cAMP response; further: nearly all actives have a fitted effect of over 50% in size
# Target sequence (Q8WZA2 whole entry, looked up): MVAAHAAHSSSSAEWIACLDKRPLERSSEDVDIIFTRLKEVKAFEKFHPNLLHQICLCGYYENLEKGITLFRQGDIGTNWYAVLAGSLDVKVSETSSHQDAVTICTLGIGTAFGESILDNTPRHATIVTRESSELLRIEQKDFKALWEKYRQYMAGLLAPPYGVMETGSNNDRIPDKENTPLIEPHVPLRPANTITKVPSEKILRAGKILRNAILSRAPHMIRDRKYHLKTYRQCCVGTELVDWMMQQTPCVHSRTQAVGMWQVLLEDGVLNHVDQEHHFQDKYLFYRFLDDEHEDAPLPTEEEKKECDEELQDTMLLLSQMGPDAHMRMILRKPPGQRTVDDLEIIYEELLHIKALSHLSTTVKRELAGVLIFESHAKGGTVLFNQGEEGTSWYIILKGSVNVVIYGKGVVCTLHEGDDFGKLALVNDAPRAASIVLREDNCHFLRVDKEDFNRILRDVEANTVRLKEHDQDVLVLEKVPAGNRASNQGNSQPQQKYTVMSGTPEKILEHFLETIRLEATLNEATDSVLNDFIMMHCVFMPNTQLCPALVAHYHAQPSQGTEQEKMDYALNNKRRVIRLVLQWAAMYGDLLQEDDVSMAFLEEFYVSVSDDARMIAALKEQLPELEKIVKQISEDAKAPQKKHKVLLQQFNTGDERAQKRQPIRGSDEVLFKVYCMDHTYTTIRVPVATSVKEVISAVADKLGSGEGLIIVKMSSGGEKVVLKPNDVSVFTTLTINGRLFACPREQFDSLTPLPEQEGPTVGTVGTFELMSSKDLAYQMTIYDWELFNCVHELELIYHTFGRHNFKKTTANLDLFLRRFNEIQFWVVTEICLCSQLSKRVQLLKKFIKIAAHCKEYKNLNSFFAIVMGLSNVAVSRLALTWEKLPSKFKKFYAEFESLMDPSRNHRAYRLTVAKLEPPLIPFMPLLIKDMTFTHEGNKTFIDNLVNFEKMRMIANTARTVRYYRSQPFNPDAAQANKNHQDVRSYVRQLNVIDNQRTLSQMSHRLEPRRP
#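 Setup: EPAC2 100 nM, labeled Rap1B complex 250 nM, free GDP 50 uM. Compound titrations pinned in, brief spin, 5 min room temperature incubation. Kinetic fluorescence read over 30 min, normalized to 6.5 mM cAMP.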
# BRCA1 expr up: qHTS Assay to Identify Small Molecule Activators of BRCA1 Expression. MCF7-BRCA1-FFLuc reporter, luminescence, 48 h; response scale: scaled: vehicle 0%, 10 µM genistein 100%. Potency, µM (doses to about 46.1 µM), for inactives: top-dose activation, usual class: activators. actives 1.1% (n = 380,000); further: nearly all actives have a fitted effect of over 80% in size
#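 First, MCF7-BRCA1-FFLuc cells (2000/well) attach for 2 h; next, compounds are pin-added and incubated 48 h at 37 °C; finally, luciferase reagent is added and luminescence read after 15 min.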
# EPAC1 ag: qHTS for Agonist of cAMP-regulated guanine nucleotide exchange factor 3 (EPAC1): primary screen | Rap guanine nucleotide exchange factor 3 (Homo sapiens), O95398 | EPAC1 agonist qHTS, biochemical assay; response scale: 100% = response to 6.5 mM cAMP | Potency, µM (doses to about 154 µM), for the others: at the top dose activation, hits mostly activators | actives 0.073% (n = 360,000); further: nearly all actives have a fitted effect of over 60% in size
#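 Nucleotide exchange by EPAC1 (100 nM) on Rap1B–BODIPY-GDP (250 nM) in the presence of 50 uM GDP is tracked fluorescently at 480/540 nm over 30 min. Signals are normalized to a 6.5 mM cAMP control.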
# EPAC1 antag: qHTS for Antagonist of cAMP-regulated guanine nucleotide exchange factor 3 (EPAC1): primary screen; EPAC1 GEF assay, Rap1b-BODIPY-GDP exchange fluorescence; Potency, µM (doses to about 115 µM), without a hit: top-dose activity change, negative = inhibition, actives largely listed as inhibitors; actives 0.14% (n = 360,000); AID 720709, 2013;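 further: plate controls were vehicle for no effect and positive control for full effect; nearly all actives have a fitted effect of over 50% in size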
# EPAC2 antag: qHTS for Antagonist of cAMP-regulated guanine nucleotide exchange factor 2 (EPAC2): primary screen | Rap guanine nucleotide exchange factor 4 (Homo sapiens), Q8WZA2 | Potency, µM (top dose mostly 114 µM), for inactives: at the highest dose activity, negative = inhibition, usual class: inhibitors | EPAC2 GEF exchange of Rap1B-BODIPY-GDP, fluorescence | actives 0.18% (n = 360,000); further: on the % scale 0 is the no-effect control and ±100 the full control effect; nearly all actives have a fitted effect of over 45% in size
# USP1 inh: Inhibitors of USP1/UAF1: Primary Screen. Ubiquitin carboxyl-terminal hydrolase 1 (Homo sapiens), O94782. Potency, µM (series often up to 57.1 µM), for inactives: at the highest dose activity change, negative = inhibition, usual class: inhibitors. actives 0.23% (n = 390,000). recombinant USP1/UAF1, Ub-Rhodamine cleavage fluorescence; further: on the % scale 0 is the no-effect control and ±100 the full control effect; nearly all actives have a fitted effect of over 60% in size
#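 In this screen, compounds sit with the deubiquitinase complex (1nM) for 15 min at room temperature before Ub-Rho is added at 150nM final. Fluorescence rise is then followed for 6 reads every 60 seconds.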
# * marks the source's active call; other numbers are inactive results; ? = inconclusive; . = no result shown; [ ] = another dose, or the depositor's remark. An excerpt weighted towards active compounds, which were near 1.4% of everything screened. The call rests on the fitted dose curve; in most records, active means well fitted curve in the direction sought with a large enough effect; inconclusive means small, poorly fitted or top-dose-only effect, or another doubt; inactive means no such curve, though single readings can be large; an effect the other way counts as inactive or inconclusive. Potency means the concentration at half of the fitted maximal effect.
SMILES,EPAC2 ag,BRCA1 expr up,EPAC1 ag,EPAC1 antag,EPAC2 antag,USP1 inh
CNc1ccc(/C=C(\C#N)c2ccccn2)cc1[N+](=O)[O-],-4%,10µM*,2%,6%,9%,-12%
COc1ccc2nc(NC(=O)c3c(C)noc3C)sc2c1,-3%,2.8µM*,0%,5%,?,1%
COc1ccc(Cl)cc1NC(=O)N1CCN(Cc2cc(=O)n3nc(-c4ccccc4)sc3n2)CC1,.,0%,.,.,.,-28%
CSc1ccccc1OCc1cc(C(=O)NC(C)Cc2cccc(C)n2)no1 (stereo not given),19%,?,10%,?,-12%,-11%
CCN(CC)S(=O)(=O)c1ccc(NC(=O)c2c(C)oc3ncnc(N4CCCCC4)c23)cc1,.,-8%,.,.,.,-15%
Clc1ccc(OCCSc2ncccn2)cc1,6%,11µM*,0%,-25%,5%,-4%
COc1ccc(C(=O)Nc2nc3ccc(OC)cc3s2)cc1,2%,2.2µM*,9%,-2%,-3%,-9%
CCOc1ccc(Cc2nc(N)nc(N)n2)cc1,8%,-26%,4%,6%,-2%,-6%
CC(=O)Nc1ccc(/C=C/c2nc3ccccc3s2)cc1,.,10%,.,.,.,.
O=C(NCCN1CCC(n2c(=O)[nH]c3ccccc32)CC1)c1ccc(F)cc1Cl,7%,9%,2%,10%,3%,.
CC(C)COc1ccc(-c2nnn(CC(=O)N3CCCC3)n2)cc1,6%,10µM*,-7%,8%,-3%,-13%
COc1cc2cc(CCCOC(=O)CCCC(=O)O)oc(=O)c2cc1OC,-4%,-12%,0%,-4%,7%,10%
O=C(CN1C(=O)C2C3C=CC(C3)C2C1=O)Nc1ccc2c(c1)OCCO2 (stereo not given),5%,13µM*,17%,?,-2%,-19%
COc1ccc(F)c(CN2CCC(n3nccc3NC(=O)C3CCOC3)CC2)c1 (stereo not given),7%,3%,3%,7%,7%,-21%
CC(C)CCNC(=O)c1onc(CSc2ccccn2)c1C(=O)NCCC(C)C,-8%,-36%,-29%,?,-12%,-1%
O=C(NCc1ccco1)c1cc(-c2ccccc2)on1,8%,?,-4%,-5%,7%,0%
CC(C)=CC(=O)Nc1nnc(-c2ccccc2C)s1,5%,3.5µM*,-11%,-14%,8%,-25%
O=[N+]([O-])c1ccc(Cn2cc(-c3cccc(C(F)(F)F)c3)nn2)cc1,12%,-23%,-5%,?,-21%,14%
CCCCCCN1C[C@H](O)[C@@H](n2cc(C3CC3)nn2)C[C@@H]1c1ccc(C)cc1,-2%,10%,-23%,-22%,-24%,-6%
Cc1cc2ccccn2c1C(=O)c1ccccc1Br,21%,-40%,5%,1%,13µM*,-13%
COc1cc([N+](=O)[O-])ccc1-c1ccc(/C=C2\C(=O)ON=C2c2ccccc2)o1,13%,0%,10%,-12%,50µM*,-3%
O=C(NCc1ccccc1)c1ccc2nc(-c3ccco3)c(-c3ccco3)nc2c1,-2%,-8%,1%,32µM*,-1%,?
CS(=O)(=O)N1CCN(/[N+]([O-])=N/Oc2ccc([N+](=O)[O-])cc2[N+](=O)[O-])CC1,.,-43%,.,.,.,.
N/C(=N\OC(=O)c1ccc(Cl)cc1)c1ccc(Cl)cc1,14%,11µM*,2%,7%,13%,-16%
COc1cccc2c1C(=O)c1ccc3ccccc3c1C2=O,12%,12%,1%,-1%,-2%,-9%
SMILES,EPAC2 ag,BRCA1 expr up,EPAC1 ag,EPAC1 antag,EPAC2 antag,USP1 inh
CCCCN1C(=O)C2Cc3c([nH]c4ccccc34)CN2C1=S (stereo not given),-12%,-6%,9%,-23%,-4%,25µM*
COCCN1C(=O)/C(=C/c2ccc(N3CCCC3)cc2)SC1=S,20µM*,49%,?,-20%,2%,5µM*
O=C(Nc1nnc(SCc2ccccc2)s1)c1cc2c(s1)CCCC2,-11%,33%,-13%,2%,2%[57.1 µM],-19%
Cc1noc(/C=C/c2ccc(-c3ccccc3Cl)o2)c1[N+](=O)[O-],100µM*,58%,-2%,4%,217%,?
COc1ccc2sc(NC(=O)CC(C)C)nc2c1,10%,5.6µM*,4%,0%,0%,-11%
N#C/C(=C\c1ccc(N2CCCCC2)o1)C(=O)Nc1cccc(Br)c1,?,1µM*,?,85%,161%,28µM*
CC(/C=C1\SC(=S)N(NS(=O)(=O)c2ccccc2)C1=O)=C\c1ccccc1,2%,-2%,-7%,40µM*,50µM*,?
O=S(=O)(O)c1cc(Cl)cc(N=Nc2ccc(O)cc2O)c1O,12%,-52%,1%,-31%,?,-19%
CN(C)c1ccc(/C=C/c2ccncc2)cc1,17%,7.9µM*,-2%,-23%,-5%,-6%
O=C(Nc1cccc([N+](=O)[O-])c1)c1ccc2c(c1)OCCO2,-2%,13µM*,-4%,-23%,-11%,-11%
CCOC(=O)c1c(C)[nH]c(C)c1S(=O)(=O)NCC(=O)NCc1ccc(C)cc1,.,10%,.,.,.,-19%
O=c1[nH]c(N2CCOCC2)cc2ccccc12,4%,0%,-3%,-29%,10%,10µM*
CCCC(=O)OCCNc1cc(SCc2ccco2)c2nonc2c1[N+](=O)[O-],-10%,-75%,1%,40µM*,-7%,-8%
CCN(CC)C(=S)SCC(=O)c1ccc(Br)cc1,7%,13µM*,6%,-14%,-1%,-22%
COC(=O)CCCC1=CC2=C(c3ccccc3)C(=O)C(C)(OC(=O)C3CCCC3)C(=O)C2=CN1C1CC1 (stereo not given),7%,-13%,-1%,-6%,13%,?
COc1ccc(-n2c(=O)c3c4c(sc3n(Cc3ccc(F)cc3)c2=O)CCCC4)c(OC)c1,.,.,.,.,.,-21%
